SMILES strings stand for the structures. Records with an inconclusive call do not appear. Unmarked numbers belong to inactive results. Activity calls are given as the source filed them. Calls follow the shape of the dose curve; as a rule, active = well fitted curve in the direction sought with a large enough effect; inconclusive = small, poorly fitted or top-dose-only effect, or another doubt; inactive = no such curve, though single readings can be large; an effect the other way counts as inactive or inconclusive.

A short description of assay [1]: Drug repurposing screens with cells derived from glioblastoma tumor samples (AID 1345199). Also: nearly all actives have a fitted effect of over 40% in size. As to activity, negative = cell killing: % is scaled to controls: 0 for no effect and ±100 for the full control effect. The following applies: GBM patient neurospheres viability, ATP luminescence, 48 h. In outline:
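Primary testing used CD133+ neurospheres from four GBM patients, seven concentrations, 48 h exposure and ATP-based viability; confirmation added three slower-growing patient lines.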

Assay [2] in a line: qHTS assay to identify inhibitors of the type 1 interferon - major histocompatibility complex class I in skeletal muscle: Counter screen cell viability and HiBit confirmation (AID 1347412). Also: nearly all actives have a fitted effect of over 60% in size. The following applies: iHSKM muscle cells + IFN-b, HiBiT or CellTiter-Glo, 24 h. In outline: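 Luminescence read-out: Nano-Glo HiBiT lytic signal from C-terminally HiBiT-tagged HLA-B in CRISPR-edited human myoblasts, plus CellTiter Glo ATP as viability counter screen. IFN-beta 4.0 ng/ml; 24 hrs treatment at 37 C, 5% CO2.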
On the technique in general: Quantitative high-throughput screening tests each substance at several concentrations.

Setting [3] is: at 21.2 µM (top of the series), tumour line B.
Setting [4] is: at 21.2 µM (top of the series), tumour line D.
[5] abbreviates: at 46 µM (top of the series), tumour line A.
Where [6] appears, read: at 45.9 µM (top of the series), tumour line B.
Setting [7] is: at 45.9 µM (top of the series), tumour line D.
Setting [8] is: at 46.1 µM (top of the series), tumour line C.
Potency is read from the fitted curve at half-maximal effect.

`O=C(O)CCC(=O)c1ccc(-c2ccccc2)cc1`: the activity, negative = cell killing is -10% in assay [1] (setting [3]) and -17.7% in assay [1] (setting [4]).
Turning to `O=C(O)Cc1cc(I)c(Oc2ccc(O)c(I)c2)c(I)c1`, the activity, negative = cell killing was 6.94% in assay [1] (setting [3]); 9.76% in assay [1] (setting [4]); -9.11% in assay [1] (at 21.3 µM (top of the series), tumour line A).
As for `CO[C@H]1C[C@@H]2CC[C@@H](C)[C@@](O)(O2)C(=O)C(=O)N2CCCC[C@H]2C(=O)O[C@H]([C@H](C)C[C@@H]2CC[C@@H](OC(=O)C(C)(CO)CO)[C@H](OC)C2)CC(=O)[C@H](C)/C=C(\C)[C@@H](O)[C@@H](OC)C(=O)[C@H](C)C[C@H](C)/C=C/C=C/C=C/1C`, in assay [1] (setting [5]), the activity, negative = cell killing is -25.2%.
Consider `CCN(CC)CCOCCOC(=O)C(CC)(CC)c1ccccc1`, for which the Potency in assay [1] (tumour line B) is 14.1 µM (active).
On to `CC(C)=CCC/C(C)=C/CC/C(C)=C/CC/C(C)=C/CC1=C(C)C(=O)c2ccccc2C1=O`, for which the Potency in assay [1] (tumour line C) was 23.1 µM (active).
On to `C[C@H]1O[C@@H](O[C@H]2[C@@H](O)C[C@H](O[C@H]3[C@@H](O)C[C@H](O[C@H]4CC[C@@]5(C)[C@H](CC[C@@H]6[C@@H]5C[C@@H](O)[C@]5(C)[C@@H](C7=CC(=O)OC7)CC[C@]65O)C4)O[C@@H]3C)O[C@@H]2C)C[C@H](O)[C@@H]1O`, for which, in assay [2], the Potency is 0.0394 µM (active).
Take `O=C(Cc1cccs1)N[C@@H]1C(=O)N2C(C(=O)[O-])=C(C[n+]3ccccc3)CS[C@H]12`: the activity, negative = cell killing was -13.3% in assay [1] (setting [6]), 8.29% in assay [1] (setting [7]), -29.7% in assay [1] (setting [5]) and -10.2% in assay [1] (setting [8]).
Take `C=CCCCCCCCCC(=O)OC`: the activity, negative = cell killing in assay [1] (setting [6]) is -4.31%; in assay [1] (setting [7]), -1.83%; in assay [1] (setting [8]), 7.19%.

The values are drawn from PubChem BioAssay (NCATS).
